Shown is part of a subset that was picked to be rich in the strongest signals.
What was measured:
Test in all cases: glycan array binding signal (z-score within array); higher = stronger binding
Conditions in all cases: glycan notation: IUPAC condensed, linker removed
[1] = molecular target: Fuc(a1-2)Gal(b1-3)[Fuc(a1-4)]GlcNAc(b1-2)Man(a1-3)[Fuc(a1-2)Gal(b1-3)[Fuc(a1-4)]GlcNAc(b1-2)Man(a1-3)]Man(b1-4)GlcNAc(b1-4)GlcNAc
Procedure, shortened: (§1)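 The Consortium for Functional Glycomics database supplied 3228 glycan arrays, of which those lacking an available protein sequence were dropped. The binding signal, a within-array Z-score, was averaged across arrays of the same protein sequence and across linkers. Negative scores can be read as non-binding.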

[2] = molecular target: Fuc(a1-2)Gal(b1-4)GlcNAc(b1-2)Man
Procedure, shortened: as §1

[3] = molecular target: Fuc(a1-2)[Gal(a1-3)]Gal(b1-4)GlcNAc(b1-2)Man
Procedure, shortened: as §1

[4] = molecular target: Fuc(a1-2)[Gal(a1-4)]Gal(b1-4)GlcNAc
Procedure, shortened: as §1

[5] = molecular target: Fuc(a1-2)[GalNAc(a1-3)]Gal(b1-4)GlcNAc(b1-6)GalNAc
Procedure, shortened: as §1

[6] = molecular target: Fuc(a1-3)[Gal(b1-4)]GlcNAc(b1-6)GalNAc
Procedure, shortened: as §1

[7] = molecular target: Gal(a1-3)Gal(b1-3)GlcNAc(b1-2)Man
Procedure, shortened: as §1

[8] = molecular target: Gal(a1-4)Gal(b1-3)GlcNAc(b1-2)Man(a1-3)[Gal(a1-4)Gal(b1-3)GlcNAc(b1-2)Man(a1-6)]Man(b1-4)GlcNAc(b1-4)GlcNAc
Procedure, shortened: as §1

[9] = molecular target: Gal(b1-3)GlcNAc(a1-3)Gal(b1-4)GlcNAc
Procedure, shortened: as §1

[10] = molecular target: Gal(b1-3)GlcNAc(b1-2)Man(a1-3)[GlcNAc(b1-4)][Gal(b1-3)GlcNAc(b1-2)Man(a1-6)]Man(b1-4)GlcNAc(b1-4)GlcNAc
Procedure, shortened: as §1

[11] = molecular target: Gal(b1-3)GlcNAc(b1-3)Gal(b1-4)Glc
Procedure, shortened: as §1

[12] = molecular target: Gal(b1-3)GlcNAc(b1-3)Gal(b1-4)GlcNAc(b1-3)Gal(b1-4)GlcNAc(b1-2)[Gal(b1-3)GlcNAc(b1-3)Gal(b1-4)GlcNAc(b1-3)Gal(b1-4)GlcNAc(b1-6)]Man(a1-6)[Gal(b1-3)GlcNAc(b1-3)Gal(b1-4)GlcNAc(b1-3)Gal(b1-4)GlcNAc(b1-2)Man(a1-3)]Man(b1-4)GlcNAc(b1-4)[Fuc(a1-6)]GlcNAc
Procedure, shortened: as §1

[13] = molecular target: Gal(b1-4)GlcNAc(b1-2)Man(a1-3)Man(b1-4)GlcNAc(b1-4)GlcNAc
Procedure, shortened: as §1

[14] = molecular target: Gal(b1-4)GlcNAc(b1-2)[Gal(b1-4)GlcNAc(b1-4)]Man(a1-3)[Gal(b1-4)GlcNAc(b1-2)[Gal(b1-4)GlcNAc(b1-6)]Man(a1-6)]Man(b1-4)GlcNAc(b1-4)GlcNAc
Procedure, shortened: as §1

[15] = molecular target: Gal(b1-4)GlcNAc(b1-3)Gal(b1-4)GlcNAc(b1-2)Man(a1-3)[Gal(b1-4)GlcNAc(b1-3)Gal(b1-4)GlcNAc(b1-2)Man(a1-6)]Man(b1-4)GlcNAc(b1-4)GlcNAc
Procedure, shortened: as §1

[16] = molecular target: Gal(b1-4)GlcNAc(b1-3)Gal(b1-4)GlcNAc(b1-3)Gal(b1-4)GlcNAc(b1-2)Man(a1-3)[Gal(b1-4)GlcNAc(b1-3)Gal(b1-4)GlcNAc(b1-3)Gal(b1-4)GlcNAc(b1-2)Man(a1-6)]Man(b1-4)GlcNAc(b1-4)GlcNAc
Procedure, shortened: as §1

[17] = molecular target: Gal(b1-4)GlcNAc(b1-3)Gal(b1-4)GlcNAc(b1-3)Gal(b1-4)GlcNAc(b1-3)Gal(b1-4)GlcNAc(b1-3)Gal(b1-4)GlcNAc(b1-2)Man(a1-3)[Gal(b1-4)GlcNAc(b1-3)Gal(b1-4)GlcNAc(b1-3)Gal(b1-4)GlcNAc(b1-3)Gal(b1-4)GlcNAc(b1-3)Gal(b1-4)GlcNAc(b1-2)Man(a1-6)]Man(b1-4)GlcNAc(b1-4)[Fuc(a1-6)]GlcNAc
Procedure, shortened: as §1

[18] = molecular target: Gal(b1-4)GlcNAc(b1-3)Gal(b1-4)GlcNAc(b1-3)Gal(b1-4)GlcNAc(b1-3)Gal(b1-4)GlcNAc(b1-3)Gal(b1-4)GlcNAc(b1-2)[Gal(b1-4)GlcNAc(b1-3)Gal(b1-4)GlcNAc(b1-3)Gal(b1-4)GlcNAc(b1-3)Gal(b1-4)GlcNAc(b1-3)Gal(b1-4)GlcNAc(b1-6)]Man(a1-6)[Gal(b1-4)GlcNAc(b1-3)Gal(b1-4)GlcNAc(b1-3)Gal(b1-4)GlcNAc(b1-3)Gal(b1-4)GlcNAc(b1-3)Gal(b1-4)GlcNAc(b1-2)Man(a1-3)]Man(b1-4)GlcNAc(b1-4)[Fuc(a1-6)]GlcNAc
Procedure, shortened: as §1

[19] = molecular target: Gal(b1-4)GlcNAc(b1-3)Gal(b1-4)GlcNAc(b1-3)Gal(b1-4)GlcNAc(b1-3)Gal(b1-4)GlcNAc(b1-3)Gal(b1-4)GlcNAc(b1-3)Gal(b1-4)GlcNAc(b1-2)Man(a1-3)[Gal(b1-4)GlcNAc(b1-3)Gal(b1-4)GlcNAc(b1-3)Gal(b1-4)GlcNAc(b1-3)Gal(b1-4)GlcNAc(b1-3)Gal(b1-4)GlcNAc(b1-3)Gal(b1-4)GlcNAc(b1-2)Man(a1-6)]Man(b1-4)GlcNAc(b1-4)GlcNAc
Procedure, shortened: as §1

[20] = molecular target: Gal(b1-4)GlcNAc(b1-3)Gal(b1-4)GlcNAc(b1-6)[Gal(b1-3)]GalNAc
Procedure, shortened: as §1

[21] = molecular target: Gal(b1-6)Gal
Procedure, shortened: as §1

[22] = molecular target: Gal4S6S(b1-4)GlcNAc
Procedure, shortened: as §1

[23] = molecular target: Gal6S(b1-3)GlcNAc
Procedure, shortened: as §1

[24] = molecular target: GalNAc3S(b1-4)[Fuc(a1-3)]GlcNAc
Procedure, shortened: as §1

[25] = molecular target: Glc(a1-4)Glc
Procedure, shortened: as §1

[26] = molecular target: Glc(a1-4)Glc(a1-4)Glc(a1-4)Glc
Procedure, shortened: as §1

[27] = molecular target: GlcA(b1-3)GlcNAc
Procedure, shortened: as §1

[28] = molecular target: GlcNAc(a1-3)Gal(b1-4)GlcNAc
Procedure, shortened: as §1

[29] = molecular target: GlcNAc(b1-2)[GlcNAc(b1-6)]Man(a1-6)[GlcNAc(b1-2)Man(a1-3)]Man(b1-4)GlcNAc(b1-4)[Fuc(a1-6)]GlcNAc
Procedure, shortened: as §1

[30] = molecular target: GlcNAc(b1-2)[GlcNAc(b1-6)]Man(a1-6)[GlcNAc(b1-4)][GlcNAc(b1-2)Man(a1-3)]Man(b1-4)GlcNAc(b1-4)GlcNAc
Procedure, shortened: as §1

[31] = molecular target: GlcNAc(b1-3)Gal
Procedure, shortened: as §1

[32] = molecular target: GlcNAc(b1-3)[GlcNAc(b1-6)]GalNAc
Procedure, shortened: as §1

[33] = molecular target: GlcNAc(b1-4)GlcNAc(b1-4)GlcNAc
Procedure, shortened: as §1

[34] = molecular target: GlcNAc(b1-4)GlcNAc(b1-4)GlcNAc(b1-4)GlcNAc(b1-4)GlcNAc
Procedure, shortened: as §1

[35] = molecular target: GlcNAc(b1-6)Gal(b1-4)GlcNAc
Procedure, shortened: as §1

[36] = molecular target: GlcNAc(b1-6)GalNAc
Procedure, shortened: as §1

[37] = molecular target: MurNAc(b1-4)GlcNAc
Procedure, shortened: as §1

[38] = molecular target: Neu5Ac(a2-3)Gal(b1-3)GlcNAc(b1-2)Man(a1-3)[Neu5Ac(a2-3)Gal(b1-3)GlcNAc(b1-2)Man(a1-6)]Man(b1-4)GlcNAc(b1-4)GlcNAc
Procedure, shortened: as §1

[39] = molecular target: Neu5Ac(a2-3)Gal(b1-3)GlcNAc6S
Procedure, shortened: as §1

[40] = molecular target: Neu5Ac(a2-3)Gal(b1-3)]Neu5Ac(a2-3)Gal(b1-4)]GlcNAc
Procedure, shortened: as §1

[41] = molecular target: Neu5Ac(a2-3)Gal(b1-4)[Fuc(a1-3)]GlcNAc(b1-3)Gal(b1-4)GlcNAc
Procedure, shortened: as §1

[42] = molecular target: Neu5Ac(a2-3)Gal(b1-4)[Fuc(a1-3)]GlcNAc(b1-6)[Gal(b1-3)]GalNAc
Procedure, shortened: as §1

[43] = molecular target: Neu5Ac(a2-3)Gal(b1-4)[Fuc(a1-3)]GlcNAc(b1-6)[Neu5Ac(a2-3)Gal(b1-3)]GalNAc
Procedure, shortened: as §1

[44] = molecular target: Neu5Ac(a2-6)Gal(b1-4)GlcNAc(b1-2)[Neu5Ac(a2-6)Gal(b1-4)GlcNAc(b1-4)]Man(a1-3)[GlcNAc(b1-4)][Neu5Ac(a2-6)Gal(b1-4)GlcNAc(b1-2)[Neu5Ac(a2-6)Gal(b1-4)GlcNAc(b1-6)]Man(a1-6)]Man(b1-4)GlcNAc(b1-4)GlcNAc
Procedure, shortened: as §1

[45] = molecular target: Neu5Ac(a2-6)Gal(b1-4)GlcNAc(b1-2)[Neu5Ac(a2-6)Gal(b1-4)GlcNAc(b1-6)]Man(a1-6)[Neu5Ac(a2-6)Gal(b1-4)GlcNAc(b1-2)Man(a1-3)][GlcNAc(b1-4)]Man(b1-4)GlcNAc(b1-4)GlcNAc
Procedure, shortened: as §1

[46] = molecular target: Neu5Ac(b2-6)GalNAc
Procedure, shortened: as §1

[47] = molecular target: Neu5Gc(a2-3)Gal(b1-3)GlcNAc
Procedure, shortened: as §1

[48] = molecular target: Neu5Gc(a2-8)Neu5Ac(a2-3)Gal(b1-4)GlcNAc
Procedure, shortened: as §1

B1: Pbx1 (Cryptococcus neoformans) (protein)
chain: ATTKCLVSGDQDSINNALALGGEGTTVTLCPGSVHRLNSSIIFTAPSQTLTTLGNPKDRNRAMLVVDGEDLACAIRADCKQCSHAMIRSLVIDGNRPQLLRIPKGDALIEVGNAESQTVRDCKLYEPRGWSALHFREGDERQCRFGHIVDNEIGPCGEEWDDEYDSMDETKPLWGNPRADGISLACKDSIVERNVVYDATDGAIVLFGSAGSTVKNNHVYARTRVILGGINLVDYEPWDGDYTNVKVHHNHLYALGRYFKVGIVIGPASWSDDTESVVHSASVTDNEFSGGYWGYGIVVASAKNFEVLRNKVIWDGEQGVARFSGVPGSRCPKAPENGKPTAFLINRGSAKGIFQDDFVNGEVQHIICLNPDQDPPYKPWRFRDSPEAIAAKQAENPTANSAFDSRIAEALVSYQMSLLNSMDAMTQKVEHLTNPIVDDALPFVHEHERAEADKKARQEASRKEKESGNKDVDMLNVKVEELEKSGRRLKKALDGLKSDFEGLSGRLKKSADENKPIIETIFVTSQNLLLGATSQQN
glycan array binding signal (z-score) [1]: 2.82 | glycan array binding signal (z-score) [2]: -0.654 | glycan array binding signal (z-score) [3]: -0.203 | glycan array binding signal (z-score) [4]: 0.002 | glycan array binding signal (z-score) [5]: 0.252 | glycan array binding signal (z-score) [6]: 2.34 | glycan array binding signal (z-score) [7]: 1.04 | glycan array binding signal (z-score) [8]: 2.14 | glycan array binding signal (z-score) [9]: -0.304 | glycan array binding signal (z-score) [10]: 0.415 | glycan array binding signal (z-score) [11]: -0.533 | glycan array binding signal (z-score) [12]: 15 | glycan array binding signal (z-score) [13]: -0.195 | glycan array binding signal (z-score) [14]: 0.072 | glycan array binding signal (z-score) [15]: 2.91 | glycan array binding signal (z-score) [16]: 2.41 | glycan array binding signal (z-score) [17]: 5.6 | glycan array binding signal (z-score) [18]: 4.38 | glycan array binding signal (z-score) [19]: 1.03 | glycan array binding signal (z-score) [20]: 2.33 | glycan array binding signal (z-score) [21]: -0.233 | glycan array binding signal (z-score) [22]: -0.366 | glycan array binding signal (z-score) [23]: 0.304 | glycan array binding signal (z-score) [24]: 0.766 | glycan array binding signal (z-score) [25]: 0.352 | glycan array binding signal (z-score) [26]: -0.56 | glycan array binding signal (z-score) [27]: 0.759 | glycan array binding signal (z-score) [28]: 0.052 | glycan array binding signal (z-score) [29]: -0.137 | glycan array binding signal (z-score) [30]: -0.848 | glycan array binding signal (z-score) [31]: -0.639 | glycan array binding signal (z-score) [32]: -0.235 | glycan array binding signal (z-score) [33]: -0.565 | glycan array binding signal (z-score) [34]: -0.631 | glycan array binding signal (z-score) [35]: -0.045 | glycan array binding signal (z-score) [36]: -0.262 | glycan array binding signal (z-score) [37]: 5.14 | glycan array binding signal (z-score) [38]: 0.345 | glycan array binding signal (z-score) [39]: -0.618 | glycan array binding signal (z-score) [40]: -1.05 | glycan array binding signal (z-score) [41]: 0.071 | glycan array binding signal (z-score) [42]: 3.7 | glycan array binding signal (z-score) [43]: 0.371 | glycan array binding signal (z-score) [44]: 2.36 | glycan array binding signal (z-score) [45]: -0.36 | glycan array binding signal (z-score) [46]: -0.769 | glycan array binding signal (z-score) [47]: -0.531 | glycan array binding signal (z-score) [48]: -0.771
